Assay results from ChEMBL document CHEMBL1961873, “Compounds: GSK PKIS; Assays: Nanosyn kinase panel” (2012).
“And” between values parts separate entries of the source, which are not always exact repeats. Equal values may be shown once.

Assays:
[1] = biological target: RAC-alpha serine/threonine-protein kinase (Homo sapiens) (UniProt P31749); details: at 0.1 µM
[2] = biological target: RAC-alpha serine/threonine-protein kinase (Homo sapiens) (UniProt P31749); details: at 1 µM
[3] = biological target: RAC-beta serine/threonine-protein kinase (Homo sapiens) (UniProt P31751); details: at 0.1 µM
[4] = biological target: RAC-beta serine/threonine-protein kinase (Homo sapiens) (UniProt P31751); details: at 1 µM
[5] = biological target: RAC-gamma serine/threonine-protein kinase (Homo sapiens) (UniProt Q9Y243); details: at 0.1 µM
[6] = biological target: RAC-gamma serine/threonine-protein kinase (Homo sapiens) (UniProt Q9Y243); details: at 1 µM
[7] = biological target: G protein-coupled receptor kinase 6 (Homo sapiens) (UniProt P43250); details: at 0.1 µM
[8] = biological target: G protein-coupled receptor kinase 6 (Homo sapiens) (UniProt P43250); details: at 1 µM
[9] = biological target: T1, Rhodopsin kinase GRK7 (Homo sapiens) (UniProt Q8WTQ7); details: at 0.1 µM
T1 sequence (whole entry): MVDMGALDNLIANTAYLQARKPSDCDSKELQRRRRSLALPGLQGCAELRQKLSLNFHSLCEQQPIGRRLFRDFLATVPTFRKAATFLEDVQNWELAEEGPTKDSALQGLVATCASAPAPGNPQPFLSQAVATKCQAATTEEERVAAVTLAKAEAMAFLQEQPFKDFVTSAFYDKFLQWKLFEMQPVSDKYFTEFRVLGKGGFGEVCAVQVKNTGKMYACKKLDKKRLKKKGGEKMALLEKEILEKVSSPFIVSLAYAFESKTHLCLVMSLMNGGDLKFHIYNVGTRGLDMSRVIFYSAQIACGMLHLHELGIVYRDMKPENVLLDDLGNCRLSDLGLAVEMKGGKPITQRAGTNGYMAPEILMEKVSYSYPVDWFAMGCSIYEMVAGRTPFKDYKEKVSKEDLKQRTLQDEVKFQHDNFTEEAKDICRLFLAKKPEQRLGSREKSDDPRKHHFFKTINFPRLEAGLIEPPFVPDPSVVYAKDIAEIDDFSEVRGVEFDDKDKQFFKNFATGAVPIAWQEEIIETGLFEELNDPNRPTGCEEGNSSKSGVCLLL

[10] = biological target: T1, Rhodopsin kinase GRK7 (Homo sapiens); details: at 1 µM

Sequence of G protein-coupled receptor kinase 6 (Homo sapiens) (P43250 whole entry, looked up): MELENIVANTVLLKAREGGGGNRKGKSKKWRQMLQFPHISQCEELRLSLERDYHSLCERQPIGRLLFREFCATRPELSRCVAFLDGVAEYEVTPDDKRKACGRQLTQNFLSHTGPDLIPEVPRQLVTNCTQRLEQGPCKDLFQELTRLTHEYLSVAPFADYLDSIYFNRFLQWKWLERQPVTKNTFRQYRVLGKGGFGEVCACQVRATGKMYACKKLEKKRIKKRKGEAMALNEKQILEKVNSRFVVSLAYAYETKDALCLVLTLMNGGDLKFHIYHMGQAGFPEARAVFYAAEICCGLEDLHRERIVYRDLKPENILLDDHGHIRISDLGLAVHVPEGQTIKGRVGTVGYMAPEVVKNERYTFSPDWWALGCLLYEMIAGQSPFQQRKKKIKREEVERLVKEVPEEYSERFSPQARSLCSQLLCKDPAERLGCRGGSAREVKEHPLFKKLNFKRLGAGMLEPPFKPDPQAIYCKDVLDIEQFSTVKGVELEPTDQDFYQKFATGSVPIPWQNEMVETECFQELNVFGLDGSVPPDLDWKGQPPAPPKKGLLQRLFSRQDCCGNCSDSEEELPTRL
Sequence of RAC-beta serine/threonine-protein kinase (Homo sapiens) (P31751 whole entry): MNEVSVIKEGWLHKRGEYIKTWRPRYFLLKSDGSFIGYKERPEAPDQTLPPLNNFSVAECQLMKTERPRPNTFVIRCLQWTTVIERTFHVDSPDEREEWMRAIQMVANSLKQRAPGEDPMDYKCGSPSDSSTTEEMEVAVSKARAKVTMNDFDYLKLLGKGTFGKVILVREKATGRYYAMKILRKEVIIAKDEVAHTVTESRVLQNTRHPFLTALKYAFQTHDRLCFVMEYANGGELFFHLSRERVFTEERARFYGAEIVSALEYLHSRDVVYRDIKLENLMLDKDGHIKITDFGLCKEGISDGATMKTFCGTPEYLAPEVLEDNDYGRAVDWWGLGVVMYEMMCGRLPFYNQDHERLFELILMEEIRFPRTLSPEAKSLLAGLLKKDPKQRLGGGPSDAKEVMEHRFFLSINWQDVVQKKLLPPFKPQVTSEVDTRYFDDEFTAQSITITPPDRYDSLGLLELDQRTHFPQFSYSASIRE
Sequence of RAC-gamma serine/threonine-protein kinase (Homo sapiens) (Q9Y243 whole entry): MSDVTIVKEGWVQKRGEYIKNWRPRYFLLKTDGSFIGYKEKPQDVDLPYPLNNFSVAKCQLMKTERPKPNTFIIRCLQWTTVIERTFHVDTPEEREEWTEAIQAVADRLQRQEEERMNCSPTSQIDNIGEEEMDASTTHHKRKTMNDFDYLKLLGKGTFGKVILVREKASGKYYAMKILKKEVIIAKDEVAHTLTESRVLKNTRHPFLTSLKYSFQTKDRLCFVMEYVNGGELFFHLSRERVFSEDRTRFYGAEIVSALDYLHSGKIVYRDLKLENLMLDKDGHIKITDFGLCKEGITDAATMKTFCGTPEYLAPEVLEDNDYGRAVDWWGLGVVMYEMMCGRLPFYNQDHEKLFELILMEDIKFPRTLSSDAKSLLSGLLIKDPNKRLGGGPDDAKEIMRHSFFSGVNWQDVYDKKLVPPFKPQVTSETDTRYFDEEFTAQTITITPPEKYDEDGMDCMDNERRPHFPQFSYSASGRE
Sequence of RAC-alpha serine/threonine-protein kinase (Homo sapiens) (P31749 whole entry): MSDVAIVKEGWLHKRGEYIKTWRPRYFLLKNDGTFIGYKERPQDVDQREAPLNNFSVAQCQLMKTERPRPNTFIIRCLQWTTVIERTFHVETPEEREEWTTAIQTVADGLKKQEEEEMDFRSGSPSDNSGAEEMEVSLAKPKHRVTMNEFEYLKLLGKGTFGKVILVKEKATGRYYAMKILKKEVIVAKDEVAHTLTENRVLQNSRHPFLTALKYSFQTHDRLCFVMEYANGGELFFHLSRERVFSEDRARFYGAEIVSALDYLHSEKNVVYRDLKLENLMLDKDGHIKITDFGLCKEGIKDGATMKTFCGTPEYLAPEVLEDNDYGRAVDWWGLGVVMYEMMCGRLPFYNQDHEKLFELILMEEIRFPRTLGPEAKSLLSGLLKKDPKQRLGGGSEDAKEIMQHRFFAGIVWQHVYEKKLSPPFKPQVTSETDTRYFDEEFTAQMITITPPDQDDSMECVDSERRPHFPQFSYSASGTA

| SMILES | inhibition [1] | inhibition [2] | inhibition [3] | inhibition [4] | inhibition [5] | inhibition [6] | inhibition [7] | inhibition [8] | inhibition [9] | inhibition [10] |
| --- | --- | --- | --- | --- | --- | --- | --- | --- | --- | --- |
| O=C(O[C@H]1CN[C@H](C#Cc2cc3ncnc(Nc4ccc5c(ccn5Cc5cc(F)ccc5F)c4)c3s2)C1)N1CCOCC1 | 0.34% | 1.4% | 1.89% | 1.81% | 0.84% | 0.51% | 3.43% | 5.16% | 3.33% | 3.94% |
| COc1cccc(Nc2nccc(-c3cnn4ncccc34)n2)c1 | 1.34% | 0.43% | 1.17% | 0.61% | 1.46% | -0.03% | 4.14% | 0.06% | 1.07% | -2.16% |
| c1ccc(-c2n[nH]cc2-c2ccnc(-c3ccc(OCCn4ccnc4)cc3)c2)nc1 | -1.55% | 0.14% | -0.98% | 0.73% | -0.34% | 1.01% | 1.73% | 4.13% | -0.12% | 4.02% |
| CCS(=O)(=O)c1ccc(OC)c(Nc2ncc(-c3cccc(C(C)=O)c3)o2)c1 | 0.68% | 0.26% | 0.96% | 2.41% | 1.01% | 1.05% | 3.78% | 10.8% | 4.52% | 4.18% |
| CCn1c(-c2nonc2N)nc2cncc(C(=O)NCCNC)c21 | 1.98% | 17.7% | 3.28% | 10.5% | 4.31% | 26.2% | -0.59% | 5.57% | 9.46% | 7.46% |
| CC1=C(C(=O)Nc2ccc3[nH]ncc3c2)C(c2ccc(F)cc2)N=C(c2ccc(C(F)(F)F)nc2)N1 (stereo not given) | 0.83% | 1.06% | 1.39% | 1.43% | 1.44% | 1.68% | 3.1% | -2.54% | 0.19% | -2.93% |
| CS(=O)(=O)Nc1ccc(-c2cc(-c3ccccc3)cc(C(N)=O)c2N)cc1 | 0.58% | -0.28% | 0.22% | 1.28% | -0.36% | 2.53% | 1.1% | 1.69% | 7.08% | 1.49% |
| Fc1cccc(COc2ccc(Nc3ncncc3C#Cc3ccccc3)cc2Cl)c1 | 0.45% | 1.07% | 1.28% | 1.61% | 0.72% | 1.12% | 7.01% | 9.97% | 5.2% | 9.23% |
| c1cnn2ncc(-c3ccnc(NCCCN4CCOCC4)n3)c2c1 | 0.48% | 0.29% | 1.29% | 1.85% | 1.38% | 1.68% | 4.92% | 3.86% | 20.1% | 15.5% |
| NS(=O)(=O)c1ccc(N/N=C2\C(=O)Nc3ccc(C(=O)NCc4ccncc4)cc32)cc1 | 1.33% | 1.28% | 2.42% | 1.92% | 1.54% | 1.99% | 5.6% | 21.9% | 2.04% | 6.72% |
| N#Cc1cccc(Nc2ncc(-c3ccccc3)o2)c1 | 0% | -0.69% | 0.15% | 0.75% | 0.9% | -0.1% | 5.37% | 8.61% | 2.76% | 11.2% |
| CN1CCC(n2cnc(-c3ccc(F)cc3)c2-c2ccnc(NCCO)n2)CC1 | 0.7% | 1.07% | 1.3% | 1.3% | 1.33% | 2.14% | 4.71% | 6.12% | 4.41% | 7.73% |
| NS(=O)(=O)c1ccc(N/N=C2\C(=O)Nc3cccc(CCc4ccncc4)c32)cc1 | 0.52% | 0.04% | -0.35% | 0.27% | 0.45% | 1.65% | 0.11% | 1.61% | 7.3% | 5.05% |
| CCCNc1cccc(-n2ncc3c(N/N=C/c4ccncc4)ncnc32)c1 | 0.34% | -0.51% | 0.22% | -0.08% | -0.05% | -1.08% | 3.49% | 3.97% | 2.68% | 4.45% |
| Cc1nnc(-c2cccc(-c3ccc(C(=O)NCC4CC4)cc3)c2)o1 | 0.55% | 1.35% | 2.63% | 1.84% | 1.35% | 1.48% | 3.35% | 10.4% | 6.78% | 6.04% |
| CNC(=O)c1sc(-n2cnc3cc(OC)c(OC)cc32)cc1OCc1ccccc1C(F)(F)F | 0.98% | 0.75% | 0.84% | 2.06% | 1.19% | 2% | 0.06% | -0.11% | 4.78% | 3.47% |

| SMILES | inhibition [1] | inhibition [2] | inhibition [3] | inhibition [4] | inhibition [5] | inhibition [6] | inhibition [7] | inhibition [8] | inhibition [9] | inhibition [10] |
| --- | --- | --- | --- | --- | --- | --- | --- | --- | --- | --- |
| COc1ccc2ncn(-c3cc(O[C@H](C)c4ccccc4C(F)(F)F)c(C(N)=O)s3)c2c1 | -0.49% | -0.66% | -0.92% | -0.19% | 0.16% | 0.41% | -0.28% | 1.33% | -1.81% | 5.21% |
| CS(=O)(=O)CCNCc1ccoc1-c1ccc2ncnc(Nc3ccc(OCc4ccccc4)cc3)c2c1 | -0.19% | 0.18% | -0.24% | 0.41% | -0.09% | 2.03% | 0.69% | 1.77% | 4.11% | -0.84% |
| CS(=O)(=O)CCNCc1ccc(-c2ccc3ncnc(Nc4ccc(OCc5ccccc5)cc4)c3c2)o1 | 0.6% | 0.62% | 0.5% | 1.64% | 0.25% | 2% | 3.01% | 3.33% | 4.51% | 4.87% |
| CC1(C)CC(n2cnc(-c3ccc(F)cc3)c2-c2ccnc(N)n2)CC(C)(C)N1 | -0.24% | 0.14% | -0.58% | 0.6% | 0.06% | -0.35% | 0.95% | 2.33% | -0.49% | -1.38% |
| NC(=O)c1ccc2c(-c3ccnc(NCCCO)n3)c(-c3ccc(F)cc3)nn2c1 | 0.79% | -0.47% | 1.62% | 1.08% | 1.04% | 2.17% | 0.86% | 2.38% | 1.93% | 4.08% |
| CN1CCC(C(=O)Nc2n[nH]c3nc(-c4ccc(O)cc4)c(Br)cc23)CC1 | -3.78% and 0.82% | -3.1% and -0.05% | -1.35% and 0.28% | -1.57% and 1.31% | -2.51% and 0.97% | -0.95% and 3.11% | 8.47% and 0.32% | 20.1% and 5.9% | 5.9% and 4.12% | 16.7% and -0.01% |
| OCCCNc1nccc(-c2c(-c3ccc(F)cc3)nn3cc(C(F)(F)F)ccc23)n1 | 0.44% | 0.71% | 1.9% | 0.18% | 0.6% | 0% | 1.18% | -2.71% | -0.28% | -8.21% |
| CCS(=O)(=O)c1ccc(OC)c(Nc2ncc(-c3cccc(F)c3)o2)c1 | 0.91% | 0.05% | 0.44% | 3.48% | 2.02% | 8.05% | 4.17% | 2.93% | 9.79% | 3.77% |
| Cc1c2ccc(N(C)c3ccnc(Nc4cccc(S(N)(=O)=O)c4)n3)cc2nn1C | -2.15% | -4.81% | -2.16% | -3.49% | -0.07% | -4.61% | -0.96% | 1.02% | 3.31% | 8.97% |
| O=C(O[C@H]1CN[C@H](C#Cc2cc3ncnc(Nc4ccc5c(cnn5Cc5ccccc5)c4)c3s2)C1)N1CCOCC1 | -0.59% | -0.52% | -0.56% | -0.1% | -1.03% | 0.11% | -0.66% | 2.38% | 2.39% | 0.44% |
| COc1cccc(-n2ncc3c(N/N=C/c4ccc(C(=O)NCCN(C)C)cc4)ncnc32)c1 | 0.53% | -4.74% | 1.29% | -2.95% | 1.33% | -1.17% | -2.74% | -7.47% | 1.52% | -8.73% |
| Fc1ccc(Nc2nccc(-c3c(-c4ccc(C(F)(F)F)cc4)nn4ncccc34)n2)cc1F | 1.15% | 1.34% | 0.91% | 1.4% | 1.72% | 1.36% | 0.33% | -0.08% | 2.15% | -0.32% |
| COC(=O)Nc1nc2cc(Oc3ccc(NC(=O)Nc4ccccc4)cc3)ccc2[nH]1 | 0.35% | 0.28% | 1.44% | 1.16% | 2.24% | 0.78% | 3.76% | 10.8% | 4.75% | 15.2% |
| CN1CCN(Cc2ccc(-c3cc4ncnc(Nc5ccc(OCc6cccc(F)c6)c(Cl)c5)c4s3)o2)CC1 | 2.3% and 0.84% | 0.33% and 0.82% | 1.77% and 3.25% | 4.18% and 1.52% | 0.53% and 1.8% | 4.32% and 3.89% | -0.68% and 8.35% | -0.78% and 9.33% | 9.19% and 5.43% | 0.67% and 9.84% |
| CC1=C(C(=O)Nc2ccc3[nH]nc(C)c3c2)C(c2ccc(C(F)(F)F)cc2)CC(=O)N1 (stereo not given) | 1.17% | 1.18% | 0.84% | 1.11% | 0.54% | 2.53% | 3.68% | 14.7% | 0.8% | -5% |
